In PubChem BioAssay (Tox21):
Inconclusive results are not listed. Entries that show only a call come without a potency. The source made the active and inactive calls. Unless noted, calls follow the shape of the dose curve; as a rule, active = well fitted curve in the direction sought with a large enough effect in the repeat runs; inconclusive = weak or mixed curves; inactive = no such curve, though single readings can be large; an effect the other way counts as inactive or inconclusive.

Columns and labels:
[1] = biological target: Peroxisome proliferator-activated receptor delta (Homo sapiens) (UniProt Q03181); assay: qHTS assay to identify small molecule agonists of the peroxisome proliferator-activated receptor delta (PPARd) signaling pathway (AID 743212; calls by dose curve;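 also: HEK293H cells with PPARd UAS beta-lactamase reporter GeneBLAzer system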)
Sequence of Peroxisome proliferator-activated receptor delta (Homo sapiens) (Q03181 whole entry, looked up): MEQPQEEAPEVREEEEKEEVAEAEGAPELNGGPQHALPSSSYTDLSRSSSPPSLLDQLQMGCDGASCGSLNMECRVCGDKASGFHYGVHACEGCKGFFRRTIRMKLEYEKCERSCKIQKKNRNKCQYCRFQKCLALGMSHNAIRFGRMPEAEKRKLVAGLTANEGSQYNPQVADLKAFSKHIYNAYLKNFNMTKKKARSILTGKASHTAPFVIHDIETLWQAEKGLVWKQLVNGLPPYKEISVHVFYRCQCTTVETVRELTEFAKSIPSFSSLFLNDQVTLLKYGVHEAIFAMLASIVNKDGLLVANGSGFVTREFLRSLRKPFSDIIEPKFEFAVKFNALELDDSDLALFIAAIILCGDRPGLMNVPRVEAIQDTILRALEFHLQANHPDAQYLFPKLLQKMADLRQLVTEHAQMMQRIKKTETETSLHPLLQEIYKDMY
Procedure, shortened: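 Steps: seed PPARd-bla HEK293H cells; incubate 5 h, 37 C, 5% CO2; add compounds in DMSO; incubate, 37 C; add LiveBLAzer B/G FRET substrate; hold 2 h at room temperature; measure fluorescence.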

[2] = qHTS assay to identify small molecule antagonists of the peroxisome proliferator-activated receptor delta (PPARd) signaling pathway - cell viability counter screen (AID 743213); also: nearly all actives have a fitted effect of over 50% in size
Procedure, shortened: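 PPARd-bla HEK293H cells were treated with compounds plus agonist L165041 (300 nM final) for 17 h at 37 C. Viability was then read in the same wells by CellTiter-Glo luminescence after 30 min at room temperature.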

[3] = biological target: Peroxisome proliferator-activated receptor delta (Homo sapiens) (UniProt Q03181); assay: qHTS assay to identify small molecule antagonists of the peroxisome proliferator-activated receptor delta (PPARd) signaling pathway (AID 743215; active = well fitted inhibition curve with a large enough effect in the signal ratio in the repeat runs, not every such curve was filed as active; the % refers to the signal ratio;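 also: cells stimulated with agonist L165041 at 300 nM final during compound exposure; series mostly up to about 62 µM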)
Procedure, shortened: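 Here, a reporter line (HEK293H, beta-lactamase under a UAS) measures PPARd signaling. Compounds are tested against agonist L165041 at 300 nM final concentration over 17 h at 37 C, with fluorescence read after substrate.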

[4] = biological target: Bile acid receptor (Homo sapiens) (UniProt Q96RI1); assay: qHTS assay to identify small molecule antagonists of the farnesoid-X-receptor (FXR) signaling pathway (AID 743217; active = well fitted inhibition curve with a large enough effect in the signal ratio in the repeat runs, not every such curve was filed as active; the % refers to the signal ratio)
Sequence of Bile acid receptor (Homo sapiens) (Q96RI1 whole entry, looked up): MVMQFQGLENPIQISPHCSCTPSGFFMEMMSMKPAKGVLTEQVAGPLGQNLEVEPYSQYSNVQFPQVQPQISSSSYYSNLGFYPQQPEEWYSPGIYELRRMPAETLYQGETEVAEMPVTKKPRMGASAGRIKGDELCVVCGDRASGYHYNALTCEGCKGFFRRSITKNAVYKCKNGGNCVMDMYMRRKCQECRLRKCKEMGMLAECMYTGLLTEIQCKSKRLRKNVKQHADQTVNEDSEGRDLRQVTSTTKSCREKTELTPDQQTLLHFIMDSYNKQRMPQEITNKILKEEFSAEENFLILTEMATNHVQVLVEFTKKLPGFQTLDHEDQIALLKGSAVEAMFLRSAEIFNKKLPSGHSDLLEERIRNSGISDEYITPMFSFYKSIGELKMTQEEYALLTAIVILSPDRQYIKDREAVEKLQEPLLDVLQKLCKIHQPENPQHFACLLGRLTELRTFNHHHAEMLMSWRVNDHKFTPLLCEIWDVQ
Procedure, shortened: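 Test compounds are pin-transferred onto FXR-bla HEK 293T cells, then chenodeoxycholic acid is added at 50 uM final. After 16 h at 37 °C, LiveBLAzer B/G substrate is applied for 2 h at room temperature and fluorescence read.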

[5] = qHTS assay to identify small molecule agonists of the farnesoid-X-receptor (FXR) signaling pathway - cell viability counter screen (AID 743218); also: nearly all actives have a fitted effect of over 45% in size
Procedure, shortened: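 Quantitative HTS counter screen measuring ATP-based viability via CellTiter-Glo luminescence in HEK 293T cells carrying a UAS-driven beta-lactamase reporter, after 16 h compound exposure at 37 C.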

[6] = biological target: Bile acid receptor (Homo sapiens) (UniProt Q96RI1); assay: qHTS assay to identify small molecule agonists of the farnesoid-X-receptor (FXR) signaling pathway (AID 743220; active = well fitted activation curve with a large enough effect in the signal ratio in the repeat runs, not every such curve was filed as active; the % refers to the signal ratio)
Procedure, shortened: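 FXR-UAS-bla HEK 293T cells carrying a UAS-driven beta-lactamase reporter were plated for 5 h at 37C/5% CO2, then exposed to DMSO-dissolved Tox21 10K compounds for 16 h at 37C. A LiveBLAzer B/G FRET substrate was loaded for 2 h at room temperature before fluorescence reading.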

[7] = qHTS assay to identify small molecule antagonists of the farnesoid-X-receptor (FXR) signaling pathway - cell viability counter screen (AID 743221; active = well fitted cell-killing curve with a large enough effect in the repeat runs, not every such curve was filed as active; also: nearly all actives have a fitted effect of over 50% in size)
Procedure, shortened: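 Multiplexed counter screen: viability of FXR-bla HEK 293T cells under agonist stimulation by chenodeoxycholic acid (50 uM, final) and test compound for 16 h at 37 C, measured by CellTiter-Glo luminescence in the reporter wells.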

[8] = biological target: Vitamin D3 receptor (Homo sapiens) (UniProt P11473); assay: qHTS assay to identify small molecule agonists of the vitamin D receptor (VDR) signaling pathway (AID 743222; calls by dose curve)
Sequence of Vitamin D3 receptor (Homo sapiens) (P11473 whole entry, looked up): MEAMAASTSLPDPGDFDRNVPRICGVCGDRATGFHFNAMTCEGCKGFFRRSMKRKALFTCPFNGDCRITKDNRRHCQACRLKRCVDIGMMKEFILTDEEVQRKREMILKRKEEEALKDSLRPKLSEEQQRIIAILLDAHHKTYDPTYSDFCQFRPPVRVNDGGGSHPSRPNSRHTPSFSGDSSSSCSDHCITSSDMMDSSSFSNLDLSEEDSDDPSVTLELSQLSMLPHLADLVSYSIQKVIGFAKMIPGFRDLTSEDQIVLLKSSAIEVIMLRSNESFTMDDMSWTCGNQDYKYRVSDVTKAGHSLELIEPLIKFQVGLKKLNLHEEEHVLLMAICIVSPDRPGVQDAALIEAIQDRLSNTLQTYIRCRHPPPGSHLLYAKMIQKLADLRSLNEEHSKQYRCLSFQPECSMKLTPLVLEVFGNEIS
Procedure, shortened: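 Tox21 cell reporter format: VDR-bla line, 16 h compound exposure in 5% CO2 at 37C, then fluorescence intensity after 2 h with LiveBLAzer B/G FRET substrate.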

[9] = biological target: Vitamin D3 receptor (Homo sapiens) (UniProt P11473); assay: qHTS assay to identify small molecule antagonists of the vitamin D receptor (VDR) signaling pathway (AID 743223; active = well fitted inhibition curve with a large enough effect in the signal ratio in the repeat runs, not every such curve was filed as active; the % refers to the signal ratio)
Procedure, shortened: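 Cells carrying a VDR-driven beta-lactamase reporter (VDR-bla) were co-treated with compound and 3 nM final 1alpha,25-dihydroxyvitamin D3 for 16 h at 37C; reporter activity was measured as FRET substrate fluorescence after 2 h at room temperature.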

[10] = qHTS assay to identify small molecule agonists of the vitamin D receptor (VDR) signaling pathway - cell viability counter screen (AID 743224); also: nearly all actives have a fitted effect of over 50% in size; also: potency is read from the fitted curve at half-maximal effect
Procedure, shortened: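 CellTiter-Glo viability readout on VDR-bla cells, measured after 16 h of compound treatment at 37C in the same wells.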

Structure (SMILES) | outcome [1] | Potency [2] | Potency [3] | Potency [4] | Potency [5] | outcome [6] | Potency [7] | outcome [8] | outcome [9] | Potency [10]
Cn1sc(Cl)cc1=O | inactive | inactive | inactive | inactive | inactive | inactive | inactive | inactive | inactive | inactive
NC(=O)C(Cl)(Cl)Cl | inactive | inactive | inactive | inactive | inactive | inactive | inactive | inactive | inactive | inactive
OC(c1ccc(Cl)cc1)(c1ccc(Cl)cc1)c1cccnc1 | inactive | inactive | inactive | – | inactive | inactive | – | inactive | inactive | –
CCCCNP(N)(N)=S | inactive | inactive | inactive | inactive | inactive | inactive | inactive | inactive | inactive | inactive
ClCCCCBr | inactive | inactive | inactive | inactive | inactive | inactive | – | inactive | inactive | inactive
C=CC(C)=O | inactive | inactive | inactive | inactive | inactive | inactive | inactive | – | – | –
NNC(=O)c1cccnc1 | inactive | inactive | inactive | inactive | – | inactive | inactive | inactive | inactive | inactive
CCOP(=S)(OCC)Oc1nc(Cl)c(Cl)cc1Cl | inactive | inactive | inactive | inactive | inactive | inactive | inactive | inactive | inactive | inactive
O=C(CBr)c1ccccc1 | inactive | inactive | inactive | inactive | inactive | inactive | inactive | – | – | inactive
Sc1ccccc1Cl | inactive | inactive | inactive | inactive | inactive | inactive | – | inactive | inactive | inactive
Clc1ccc(C2(Cn3cncn3)CC(Br)CO2)c(Cl)c1 (stereo unspecified) | inactive | inactive | inactive | – | inactive | inactive | inactive | inactive | inactive | inactive
COC(N)=O | inactive | inactive | inactive | inactive | – | inactive | – | inactive | – | inactive
CCOP(=S)(OCC)SCSCC | inactive | inactive | inactive | inactive | inactive | inactive | – | inactive | – | inactive
c1ccoc1 | inactive | inactive | inactive | inactive | inactive | inactive | inactive | inactive | inactive | inactive
COP(=S)(OC)Oc1cc(Cl)c(I)cc1Cl | inactive | inactive | inactive | inactive | – | inactive | inactive | inactive | – | –
CC(C)(OO)c1ccccc1 | inactive | inactive | inactive | inactive | inactive | inactive | inactive | inactive | – | 54.9 µM (active)
CCCCN=C=O | inactive | inactive | inactive | inactive | inactive | inactive | inactive | inactive | inactive | inactive
COCCOCCO | inactive | – | – | – | – | – | – | – | – | –
CCCC(Cn1cncn1)c1ccc(Cl)cc1Cl (stereo unspecified) | inactive | inactive | inactive | – | inactive | inactive | – | inactive | – | inactive
O=C(C(Cl)(Cl)Cl)C(Cl)(Cl)Cl | inactive | inactive | inactive | inactive | inactive | inactive | inactive | inactive | inactive | inactive
ClP(Cl)(Cl)(Cl)Cl | inactive | inactive | inactive | inactive | inactive | inactive | inactive | inactive | inactive | –
O=C(O)CC(Cl)C(=O)O (stereo unspecified) | inactive | inactive | inactive | inactive | inactive | inactive | inactive | – | – | inactive
O=C(Nc1ccccc1)Nc1cnns1 | inactive | inactive | inactive | inactive | – | inactive | – | inactive | – | inactive
O=C1C(=O)c2cccc3cccc1c23 | inactive | inactive | inactive | – | inactive | – | – | – | – | –
CCOC(=O)CBr | inactive | inactive | inactive | inactive | – | inactive | inactive | inactive | inactive | inactive
COc1cc(CC(C)N)cc2c1OCO2 (stereo unspecified) | inactive | inactive | inactive | inactive | inactive | inactive | inactive | – | – | inactive
CCCCCCCCCC(=O)O[C@H]1CC[C@H]2[C@@H]3CCC4=CC(=O)CC[C@@H]4[C@H]3CC[C@]12C | inactive | inactive | inactive | inactive | inactive | inactive | inactive | – | inactive | –
CCCCOC(=O)c1ccccc1C(=O)OCc1ccccc1 | inactive | – | – | – | – | – | – | – | – | –
